Screens as filed in PubChem.
An excerpt weighted towards active compounds, which were near 6.4% of everything screened.
VP16 counter: inhibits Gal4-VP16 luciferase reporter, ROR gamma counter-screen | Drosophila S2 Gal4-VP16 UAS-luciferase, luminescence, 20 h | Potency, µM (series often up to 53.6 µM), inactives show at the top dose activity, negative = inhibition, most hits filed as inhibitors | hit rate 3.5% among 310,000 | AID 2546;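 also: Gal4-VP16 expression switched on by copper sulfate through the metallothionein promoter; nearly all actives have a fitted effect of over 50% in size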
KinaseGlo FLuc: counter-screen: inhibitors of Kinase-Glo firefly luciferase; Q27757; Kinase-Glo luciferase, ATP luminescence, 8 min; Potency, µM (series often up to 38.3 µM), inactives show top-dose activity change, negative = inhibition, usual class: inhibitors; hit rate 0.28% among 200,000; also: nearly all actives have a fitted effect of over 60% in size
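Light output from Kinase-Glo luciferase with luciferin and 10 uM ATP in 50 mM imidazole pH 7.2, KCl, MgCl2, Tween 20, BSA; compound pin-delivered, 8-min ambient incubation, then luminescence read.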
RORg inh: inhibitors of mouse ROR gamma transcriptional activity. P51450. Drosophila S2 Gal4-RORgamma UAS-luciferase reporter, 20 h. Potency, µM (doses to about 53.6 µM), inactives show top-dose activity change, negative = inhibition, actives largely listed as inhibitors. hit rate 5.4% among 310,000; also: nearly all actives have a fitted effect of over 60% in size
Target sequence (P51450 whole entry, looked up, the tested form may be a part): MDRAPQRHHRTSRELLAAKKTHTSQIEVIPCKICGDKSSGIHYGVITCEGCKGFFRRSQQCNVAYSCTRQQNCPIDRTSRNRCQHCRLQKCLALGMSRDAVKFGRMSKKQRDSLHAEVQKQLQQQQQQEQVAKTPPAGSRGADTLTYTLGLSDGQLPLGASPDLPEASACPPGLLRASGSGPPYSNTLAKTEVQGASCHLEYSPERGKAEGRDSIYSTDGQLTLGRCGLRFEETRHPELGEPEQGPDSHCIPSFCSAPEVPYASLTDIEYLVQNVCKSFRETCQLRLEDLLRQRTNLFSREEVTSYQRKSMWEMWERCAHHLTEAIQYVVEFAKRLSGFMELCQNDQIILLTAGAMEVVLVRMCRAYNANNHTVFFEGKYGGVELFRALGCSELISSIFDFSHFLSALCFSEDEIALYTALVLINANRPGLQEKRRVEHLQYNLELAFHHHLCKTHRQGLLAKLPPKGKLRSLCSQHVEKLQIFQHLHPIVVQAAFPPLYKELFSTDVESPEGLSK
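Luminescence from a UAS-regulated Photinus luciferase reporter in stably transfected Drosophila Schneider cells is measured; decreased signal marks ROR gamma inhibition. Fusion expression is induced by 700 uM copper sulfate for 20 hr.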
Starred values were filed as active, the others as inactive; ? = inconclusive; . = no result shown; [ ] = dose if it differs, or a comment. Calls follow the shape of the dose curve; as a rule, active = well fitted curve in the direction sought with a large enough effect; inconclusive = small, poorly fitted or top-dose-only effect, or another doubt; inactive = no such curve, though single readings can be large; an effect the other way counts as inactive or inconclusive. % is scaled to controls: 0 for no effect and ±100 for the full control effect; potency is read from the fitted curve at half-maximal effect.

SMILES	VP16 counter	KinaseGlo FLuc	RORg inh
Cc1cc(SCC(=O)O)nc2ccccc12	2.8%	-0.2%	-15.2%
COc1cccc(Nc2nnc(SCC(=O)N3CCOCC3)s2)c1	-0.1%	-8.7%	-14.0%
S=C1CCC(c2ccc(Br)cc2)=NN1c1ccccc1	-12.5%	.	?
CCOc1cc(/C=N/N=C(N)N)ccc1OCc1ccc(Cl)cc1	8.91µM*	-1.8%	?
Cc1ccsc1/C=N/NC(=O)c1nnn(-c2nonc2N)c1CSc1ccccc1	3.98µM*	.	2.51µM*
COc1ccccc1Oc1cn[nH]c1-c1ccc(OCC(=O)NN)cc1O	-1.3%	.	-26.0%
O=Nc1c(O)[nH]c2ccccc12.[Cu].[O-]/N=C1/C(=[OH+])Nc2ccccc21	.	0.2%[7.66 µM]	.
C/C(=N\NC(=O)c1cc(C2CC2)nc2ccccc12)c1ccc(O)cc1O	17.8µM*	.	15.8µM*
COc1ccc(CNc2nccs2)cc1OC	-9.7%	.	-12.9%
COc1ccc(OC)c(-n2c(-c3cc(-c4ccccc4)n[nH]3)n[nH]c2=S)c1	?	0.5%	7.94µM*
S=c1[nH]nc(CN2CCCCC2)n1Cc1ccccc1	17.8µM*	-1.1%	3.16µM*
Cc1cc(Cl)ccc1NC(=S)NC1CCCC1	14.1µM*	.	2.24µM*
CCCOc1ccc(-c2nnc(-c3ccco3)o2)cc1	?	?	4.47µM*
CC(C)(C)NC(=O)C(c1ccccc1)N(C(=O)CNC(=O)c1cccs1)c1cccnc1 (centres undefined)	9.8%	.	3.4%
Cc1ccc2c(c1)N(C(=O)CCC(=O)NCCCN1CCC(Cc3ccccc3)CC1)CCO2	-5.8%	.	-22.5%
CCc1ccc(C(O)(CNCc2ccccc2)c2ccccc2)cc1 (centres undefined)	12.6µM*	.	-19.4%
Cc1ccc(NC(=S)c2ccncc2)c(C)c1	-6.8%	.	?
CCOc1c(OC(C)=O)ccc(/C=C/c2ccc3cccc(OC(C)=O)c3n2)c1[N+](=O)[O-]	3.55µM*	-1.0%	3.16µM*
CCCOCC(C)OCC(C)O (centres undefined)	9.4%	.	1.0%
Fc1ccc(/C=N/n2c(C3CCCCC3)n[nH]c2=S)cc1	7.94µM*	.	3.55µM*
O=C(CCC(=O)c1ccc(Oc2ccccc2)cc1)Nc1cccc(Cl)c1Cl	-15.5%	-0.6%	-15.7%
Cc1ccc(C(=O)N/N=C2/NC(=O)CC(C(=O)Nc3ccccc3)S2)cc1 (centres undefined)	5.62µM*	-2.2%	3.16µM*
COc1c(C2=CC(=O)N(C)C2=O)c2c(n1C)C(=O)c1ccccc1C2=O	10µM*	-3.7%	?
O=c1cc(-c2ccccc2)nc2n1Cc1ccccc1-2	2.1%	1.3%	-13.9%
c1ccc(CNc2c3c(nc4ncnn24)CCC3)cc1	-1.1%	.	-2.5%
SMILES	VP16 counter	KinaseGlo FLuc	RORg inh
COc1cccc(-c2csc(N3CCN(C(=S)Nc4cccc(C)c4)CC3)n2)c1	3.16µM*	-3.4%	7.08µM*
COC(=O)Cn1c(=O)c2c(nc3n2CCCN3CCc2ccccc2)n(C)c1=O	-4.8%	.	-1.5%
COc1ccc(C(=O)NCCCNC(=O)c2cccnc2)cc1OC	6.3%	.	17.8%
CCOC(=O)c1c(-c2ccc(C)cc2)csc1NC(=O)c1ccc(N2C(=O)CCC2=O)cc1	11.4%	-3.6%	26.5%
COc1ccccc1NS(=O)(=O)c1ccc(Br)s1	-6.9%	0.7%	35.5%
Cc1cccc(Nc2c3c(nc4ccccc24)CCC3)c1	?	.	7.08µM*
CCCC(=O)Nc1ccc(-c2nc3cc(C)c(C)cc3o2)cc1	?	-2.0%	1.26µM*
Cc1onc(-c2ccccc2)c1C(=O)N/N=C/c1ccco1	-12.6%	.	?
Cc1cc(NCCCn2ccnc2)n2nc(C)c(-c3ccccc3)c2n1	14.2%	-0.7%	18.9%
NC(=O)NCCN1CCN(c2ncc(C(F)(F)F)cc2Cl)CC1	-6.6%	-3.9%	28.0%
CCCn1c(C)nc2c(Nc3ccccc3)nc(C)nc21	7.8%	-2.9%	-37.5%
O=c1c2c([N+](=O)[O-])cc([N+](=O)[O-])cc2nc2ccccn12	16.4%	.	-20.0%
C[C@@H]1CC[C@@]2(OC1)OC1CC3C4CC=C5CC(O)CCC5(C)C4CCC3(C)C1[C@@H]2C (some centres undefined)	0.9%	2.6%	-0.2%
NNc1nc2c(Cl)ccc(Cl)c2s1	17.8µM*	-6.9%	11.2µM*
CCCN1CCC(=O)N(C(CSc2ccc(C)cc2)CC(C)C)CC1 (centres undefined)	-1.2%	.	37.9%
Cc1cc(C(=S)N2CCOCC2)c(C)n1-c1ccc(F)cc1	-24.6%	-2.0%	?
Cc1ccc(OCC(=O)NNC(=O)CCc2ccccc2)c(Br)c1	-11.9%	.	-11.5%
COc1ccccc1C(=O)N/N=C/c1c[nH]c2ccccc12	-10.4%	.	-0.1%
CC(C)C(NC(=O)c1ccc(C(C)(C)C)cc1)C(=O)Nc1cccc(S(N)(=O)=O)c1 (centres undefined)	-9.9%	1.0%	11.3%
CCn1c(CC(=O)Nc2ccc(C)cc2)n[nH]c1=S	2.6%	2.0%	-26.2%
Cc1ccc(-n2c(=S)[nH]c3[nH]ncc3c2=O)cc1	-0.7%	0.1%	?
CCN1CNC(=S)N(Cc2ccccc2)C1	?	-0.4%	15.8µM*
O=C(NCc1ccc2[nH]c3c(c2c1)CCCC3)N1CCOCC1	-1.1%	0.9%	-1.2%
N/C(Cn1cncn1)=N\NC(=O)c1ccc(Cl)cc1Cl	?	1.1%	?
COc1ccccc1-c1nnc(NC(=O)c2ccccc2F)o1	2.82µM*	-5.1%	2µM*
SMILES	VP16 counter	KinaseGlo FLuc	RORg inh
Cc1cccc(NS(=O)(=O)c2ccc(C(=O)N3CCN(c4ccccc4O)CC3)cc2)c1C	?	.	35.6%
O=c1c2cc(Br)ccc2nc(-c2ccc([N+](=O)[O-])cc2)n1O	7.9%	0.8%	?
CS(=O)(=O)c1ccc(S(=O)CC(=O)Oc2ccc(Cl)cc2)c([N+](=O)[O-])c1 (centres undefined)	-25.3%	0.3%	3.98µM*
O=C(Nc1ccccc1N1CCOCC1)c1ccc(Cl)nc1	-9.7%	0.0%	6.5%
N/C(=N\OC(=O)c1cccc2ccccc12)c1ccccn1	-16.0%	.	?
CS(=O)(=O)N(CC(=O)NCCSCc1cccc(Cl)c1)c1ccccc1F	-9.8%	.	20.6%
COC(=O)CC(=O)CSc1nc2c(cc1C#N)CCC2	17.8µM*	-3.9%	?
COc1ccc(OCC(=O)NCCNC(=O)c2cccnc2)cc1	-12.2%	.	-20.5%
CC(C)(C)c1ccc(C(=O)Nc2ccc(Cl)cc2)cc1	-4.7%	-2.4%	3.1%
COC(=O)N/N=C/c1cn(CCOc2cccc(OC)c2)c2ccccc12	0.1%	.	23.9%
COc1ccccc1CCN1C(=S)NC(C)(C)CC1(C)O (centres undefined)	5.62µM*	-6.3%	2.82µM*
O=c1c2ccccc2[nH]c(=S)n1CCCN1CCOCC1	-8.9%	-4.2%	?
CNC(=S)N(CCc1c(C)[nH]c2ccc(OC)cc12)Cc1ccco1	13.4%	.	9.0%
CC(=O)Nc1ccc(C2=NNC(=Nc3cccc(S(=O)(=O)N(C)C)c3)SC2)cc1	?	2.3%	-16.4%
Cc1cc(NC(=S)Nc2ccc(C)c(Cl)c2)n[nH]1	1µM*	2.5%	0.355µM*
Cc1cc(C2C(C#N)=C(N)Oc3n[nH]c(C)c32)c(C)s1 (centres undefined)	11.2µM*	-0.4%	10µM*
Oc1ccc([C@@H]2CNCCc3c2cc(O)c(O)c3Cl)cc1	-8.8%	1.5%	-8.5%
